Consider 30 molecules from PubChem BioAssay.

Structures are written as SMILES.

The nature of the assay: compound effects on multiple myeloma cell viability – MM1S, calcein-AM fluorescence, 48 h, basal, profiling panel (AID 1165). Also: test concentration not given here. Conditions: higher = more signal.
With `COC(=O)c1c(CC[C@@H](CO)NC(=O)N2CCC[C@H]2Cn2cc(-c3ccccn3)nn2)oc(C(C)=O)c1C(=O)OC`, the z-score was 0.208. Next, `CCN(CC)c1ccc(N2CC=CC34O[C@@H]5/C=C\CCCOC(=O)C5[C@H]3C(=O)N(CCO)[C@@H]4C2=O)cc1` (stereo not given in full): 0.727; `CCOC(=O)C1=CCC(c2ccccc2)N(S(=O)(=O)CC[Si](C)(C)C)C1` (stereo not given): -1.76; `NCCCCCNC(=O)[C@@H]1C[C@@H]2C(=O)NCC(=O)N2[C@@H]1c1ccc(O)cc1`: 0.545.

Take `CC(C)(C)OC(=O)CC[C@]1(C(=O)O)N=C(c2ccc(OCCCO)cc2)O[C@H]1c1ccccc1N=[N+]=[N-]`: the z-score was -0.128. The same measure for `O=C1C2C=CC(C(O)C(c3ccccc3)c3ccccc3)N(n3cnnc3)C2C(=O)N1Cc1ccccc1` (stereo not given): -1.09. Take `COc1ccc([Si](C)(C)[C@H]2[C@H](CCn3cc([C@H](O)c4ccccc4)nn3)O[C@@]3(C(=O)N(Cc4cccc(N5CCOC5=O)c4)c4ccccc43)[C@@H]2C)cc1`: the z-score is -1.32.

In the case of `COCCOC(=O)N1C(=O)[C@@]2(c3cc(C#Cc4ccc(OC)cc4)ccc31)[C@H](C(N)=O)[C@H]1C(=O)O[C@H](c3ccccc3)[C@H](c3ccccc3)N1[C@@H]2c1ccccc1OCCO`, the z-score is -2.32. Next, `CC(CO)N1C(=O)[C@@H]2C3C(=O)OCCC/C=C\[C@H]3OC23C=CCN(c2ccc4ccccc4c2)C(=O)[C@@H]13` (stereo not given in full): 1.74; `O=C1NC(=O)C2C1C=CC(C(O)C(c1ccccc1)c1ccccc1)N2Nc1ccc(Cl)cc1Cl` (stereo not given): -3.71. The same measure for `CC(=O)n1cc(C(O)C2C=CC3C(=O)N(C)C(=O)C3N2Nc2ccccc2)c2ccccc21` (stereo not given): 0.305; for `CC(C)C[C@@H]1NC(=O)[C@H]2C[C@@H](C(=O)NCCCCCCN(C)C)[C@@H](c3ccc(O)cc3)N2C1=O`: 0.235. The same measure for `CCN(CC)c1ccc(N2CC=CC34O[C@@H]5/C=C\CCC(C)OC(=O)C5[C@H]3C(=O)N(C(CO)C(C)C)[C@@H]4C2=O)cc1` (stereo not given in full): 1.26; for `C=CCNC(=O)[C@H]1[C@@H]2C(=O)O[C@@H](c3ccccc3)[C@@H](c3ccccc3)N2[C@@H](c2ccccc2OCCO)[C@]12C(=O)Nc1ccc(C#CC3=CCCCC3)cc12`: -3.35; for `CCOC(=O)[C@H]1C/C=C/C[C@H](C(=O)OCC)C(=O)O[C@H]2[C@@H](OC)O[C@H](CO)[C@@H](OC(=O)Nc3cccc(F)c3)[C@@H]2OC1=O`: -3.3. With `CCCC[C@H]1OB(O)C[C@H]2C1=C(COc1ccccc1)C[C@H]1C(=O)N(C)C(=O)[C@H]12`, the z-score is -1.46. The same measure for `OC([C@@H]1CC(c2ccccc2)=NO1)[C@H]1CC(c2ccccc2)=NO1` (stereo not given in full): 0.703; for `CN(C)C(=O)[C@]1(Cc2ccccc2N=[N+]=[N-])N=C(c2ccc(OCCCO)cc2)O[C@@H]1c1ccccc1`: -1.02; for `CCCCCN1CC=CC23O[C@@H]4/C=C\CCCOC(=O)C4[C@H]2C(=O)N(CCCO)[C@@H]3C1=O` (stereo not given in full): 0.759. The same measure for `CC(C)[C@@H](CO)NC(=O)[C@H]1[C@@H](c2ccccc2)N(c2ccccc2)O[C@@H]1C`: 0.714; for `C=CC[C@@]1(C(=O)N(C)C)N=C(c2ccc(OCCCO)cc2)O[C@@H]1c1ccccc1N=[N+]=[N-]`: -0.761. Next, `C=C(C)C1C(=C)CN([C@H](CO)c2ccccc2)C1=O` (stereo not given in full): 0.0188; `O=C(O)[C@@]1(CCS(=O)(=O)c2ccccc2)COC(c2ccc(OCCCO)cc2)=N1`: -1.69.

For the molecule `COC(=O)[C@@]1(Cc2ccc(OC)cc2)[C@H]2c3cc(C(=O)N(C)C)n(CCN4CNCC4=O)c3C[C@H]2CN1C(=O)c1ccccc1`, the z-score was 0.316.

Consider `[N-]=[N+]=NCc1ccccc1[C@@H]1OC(c2ccc(OCCCO)cc2)=N[C@]1(Cc1ccccc1N=[N+]=[N-])C(=O)N1CCOCC1`, for which the z-score is -1.48.

Consider `CN(C)CCCCCCNC(=O)[C@@H]1C[C@@H]2C(=O)N[C@@H](CCCCN)C(=O)N2[C@@H]1c1cccc(OCCO)c1`, for which the z-score is -0.137. Next, `CN1C(=O)C2C=CC(C(O)C3=C[C@H]4C[C@@H](C3)C4(C)C)N(Nc3ccccc3)C2C1=O` (stereo not given in full): -2.52. The same measure for `COC(=O)c1c(CC[C@@H](CO)NC(=O)N[C@H](Cn2cc(Cc3ccccc3)nn2)C(C)C)oc(C(C)=O)c1C(=O)OC`: 0.486; for `CN(C)CCCNC(=O)[C@@]1(c2ccc([N+](=O)[O-])cc2)CC(=O)N(C2CCCCC2)[C@@H]1c1ccc(CO)cc1`: -0.432.

For the molecule `C=CCN1C(=O)[C@@]2(O[C@@H](CCO)[C@H]([Si](C)(C)c3ccc(OC)cc3)[C@H]2C)c2cc(NC(=O)c3ccc(OC)cc3)ccc21`, the z-score is -2.73.
